Assays:
Experiment in all cases: PBM binding z-score (relative to random genomic background probes); higher = stronger binding; sequences stand for … in GC…GCGATTGACAGCGTAGAATGAAGG
[1] = system: FXR:RXRa (NR concentration 270 nM, RXRa partner concentration 90 nM)
In short: (§1)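 Binding z-scores take random background probes as their reference. They come from custom Agilent 4×180K protein-binding microarrays incubated 1 h with ligand-free nuclear receptor dimers, with antibodies against each partner (one per run) detecting binding. Scanned fluorescence was regression-normalized.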

[2] = system: LXRa:RXRa (NR concentration 270 nM, RXRa partner concentration 90 nM)
In short: as §1

[3] = system: LXRa homodimer (NR concentration 270 nM)
In short: as §1

[4] = system: LXRb:RXRa (NR concentration 270 nM, RXRa partner concentration 90 nM)
In short: as §1

[5] = system: LXRb homodimer (NR concentration 270 nM)
In short: as §1

[6] = system: PPARa:RXRa (NR concentration 270 nM, RXRa partner concentration 90 nM)
In short: as §1

[7] = system: PPARg:RXRa (NR concentration 180 nM, RXRa partner concentration 90 nM)
In short: as §1

[8] = system: PPARg:RXRa 270nM:90nM, anti-RXR (NR concentration 270 nM, RXRa partner concentration 90 nM)
In short: as §1

[9] = system: PPARg:RXRa 30nM:10nM, anti-RXR (NR concentration 30 nM, RXRa partner concentration 10 nM)
In short: as §1

[10] = system: PPARg:RXRa 90nM:30nM, anti-RXR (NR concentration 90 nM, RXRa partner concentration 30 nM)
In short: as §1

[11] = system: PPARg:RXRa DBDmut IVT, anti-RXR (DBD mutation: RXRa K156A/R161A, NR concentration 270 nM, RXRa partner concentration 90 nM)
In short: as §1

[12] = system: PPARg:RXRa IVT, anti-PPARg (NR concentration 270 nM, RXRa partner concentration 90 nM)
In short: as §1

[13] = system: PPARg DBDmut:RXRa IVT, anti-PPARg (DBD mutation: PPARg1 K132A/R137A, NR concentration 270 nM, RXRa partner concentration 90 nM)
In short: as §1

[14] = system: PPARg DBDmut IVT, anti-PPARg (DBD mutation: PPARg1 K132A/R137A, NR concentration 270 nM)
In short: as §1

[15] = system: PPARg homodimer (NR concentration 180 nM)
In short: as §1

[16] = system: PXR:RXRa (NR concentration 270 nM, RXRa partner concentration 90 nM)
In short: as §1

[17] = system: PXR homodimer (NR concentration 270 nM)
In short: as §1

[18] = system: RARa:RXR (NR concentration 270 nM, RXRa partner concentration 90 nM)
In short: as §1

[19] = system: RARa homodimer (NR concentration 270 nM)
In short: as §1

[20] = system: RARb:RXRa (NR concentration 270 nM, RXRa partner concentration 90 nM)
In short: as §1

Row | Sequence | PBM binding z-score [1] | PBM binding z-score [2] | PBM binding z-score [3] | PBM binding z-score [4] | PBM binding z-score [5] | PBM binding z-score [6] | PBM binding z-score [7] | PBM binding z-score [8] | PBM binding z-score [9] | PBM binding z-score [10] | PBM binding z-score [11] | PBM binding z-score [12] | PBM binding z-score [13] | PBM binding z-score [14] | PBM binding z-score [15] | PBM binding z-score [16] | PBM binding z-score [17] | PBM binding z-score [18] | PBM binding z-score [19] | PBM binding z-score [20]
1 | TAGCCTAGGTCATGGGCCAGTCTACCACGCGAAC | 4.36 | 3.2 | 0.0919 | 2.04 | -0.312 | 4 | 3.34 | 3.49 | 0.699 | 2.48 | 1.64 | 3.21 | 0.44 | 0.137 | 1.7 | 1.48 | -0.884 | 2.52 | -0.257 | 3.74
2 | GCCTATAGGTAATACAAGGTGAAAGTCCGATTGT | 2.26 | 2.68 | -0.0258 | 0.783 | -0.465 | 1.28 | 0.667 | 0.826 | 0.0563 | 0.57 | 1.99 | 1.53 | 0.858 | 0.233 | 0.234 | 0.642 | 0.00334 | 0.994 | -0.186 | 0.666
3 | CAAACTAGGTCAAGAGGTCATAGTCCGCTTCCCG | 6.79 | 6.06 | 5.4 | 4.74 | 1.48 | 6.55 | 9.82 | 8 | 6.96 | 8.16 | 8.3 | 8.47 | 3.3 | 2.09 | 5.93 | 5.98 | 2.28 | 7.42 | 2.36 | 5.19
4 | TTACCAAGGTGAAAGGGCGTTGATGCACGCCTTG | 1.12 | 0.702 | -0.488 | 0.742 | -0.657 | 3.48 | 5.55 | 5.63 | 4.32 | 5.82 | 1.85 | 3.87 | 0.557 | 0.204 | 0.404 | 1.14 | -0.361 | 1.94 | -0.167 | 1.88
5 | GGAACGAGGGCGAGTTGATAGCAGAGTTTGATGG | -0.328 | -0.505 | -0.54 | -0.523 | -0.787 | -0.0875 | 0.373 | -0.24 | -0.495 | -0.42 | 0.699 | -0.0712 | -0.327 | 0.298 | 0.0249 | 0.0143 | -0.021 | 0.0866 | -0.148 | 0.356
6 | TTACCAAGGTGAAAGGTCGTTGACGCACGCCTTG | 4.03 | 3.4 | 0.245 | 2.91 | -0.135 | 5.49 | 8.84 | 8.07 | 6.9 | 8.64 | 2.81 | 4.77 | 0.591 | 0.0484 | 2.15 | 4.13 | 0.552 | 5.9 | -0.179 | 3.21
7 | GGAACGAGGGCAAGGTGATAGCAGAGTTTGATGG | 0.873 | 0.623 | -0.0759 | 0.183 | -0.496 | 1.74 | 1.76 | 1.89 | 0.199 | 1.19 | 3.43 | 3.26 | -0.452 | -0.737 | 0.922 | 0.851 | 1.06 | 0.793 | 0.23 | 2.78
8 | CCATACGGGTCAAGGTTATAGCACGGGTGGTACG | 5.13 | 3.28 | 0.265 | 2.54 | -0.237 | 4.84 | 4.87 | 4.32 | 1.07 | 3.23 | 1.2 | 3.15 | 0.543 | -0.539 | 2.1 | 3.06 | 0.247 | 3.82 | 0.795 | 4.1
9 | CAGCCTAGGTCAGGGGCAGTATAGGAGGAACGTT | 2.14 | 1.38 | -0.331 | 1.27 | -0.805 | 2.38 | 1.3 | 1.75 | 0.184 | 0.954 | 1.2 | 1.71 | -0.201 | -0.982 | 1.41 | 0.677 | -0.048 | 1.33 | 0.0151 | 3.5
10 | CCTAGTTGGTTAAGGTCACACACGCTATAGGTAC | 4.71 | 4.56 | 2.6 | 4.3 | 1.42 | 4.33 | 2.68 | 3.2 | 1.24 | 2.39 | 1.64 | 2.5 | 1.48 | 1.66 | 3.91 | 4.46 | 4.13 | 4.85 | 2.51 | 4.24
11 | GATACAGGGTCAGCTAGAGGCCATAGTATGGAAA | 4.67 | 3.04 | -0.128 | 2.94 | -0.352 | 4.53 | 4.05 | 3.34 | 0.897 | 2.51 | 0.981 | 2.33 | 0.47 | -0.0794 | 2.26 | 3.96 | 0.241 | 4.62 | 0.222 | 4.15
12 | TAGCCTAGGTCATTGGGCCAGTCTAGTACGCATC | 3.99 | 3.21 | 0.181 | 1.78 | 0.0728 | 3.41 | 3.3 | 3.25 | 0.536 | 2.3 | 2.31 | 3.52 | -0.286 | -0.617 | 1.58 | 1.19 | -0.0454 | 1.82 | -0.767 | 3.53
13 | TTAGCAAGGTGAAGGTCGTTGATCCCTCTGTAGA | 1.98 | 1.6 | -0.45 | 0.97 | -0.841 | 2.38 | 1.94 | 3.32 | 1.18 | 2.64 | 0.732 | 2.79 | -0.57 | -0.963 | 0.358 | 1.19 | -0.023 | 1.51 | -0.525 | 2.03
14 | CCGACTGGGGCAGAAATGTTACCATACCATCCGG | -0.183 | -0.371 | -0.171 | -0.528 | -0.781 | -0.385 | 0.729 | -0.0813 | -0.351 | -0.433 | 1.57 | 0.993 | -0.699 | -1.22 | -0.25 | -0.347 | -0.252 | -0.499 | -0.698 | 0.0353

— the supplement of paper PMC6555819
